In PubChem BioAssay (Tox21):
Records with an inconclusive call do not appear. The source made the active and inactive calls. Unless noted, calls come from the whole dose curve; as a rule, active = well fitted curve in the direction sought with a large enough effect in the repeat runs; inconclusive = weak or mixed curves; inactive = no such curve, though single readings can be large; an effect the other way counts as inactive or inconclusive.

Key:
[1] = A CellTox Green Cytotoxicity Assay to monitor cytotoxicity in HepG2 cells - 0 hour (AID 1224882); note: nearly all actives have a fitted effect of over 35% in size
Procedure, shortened: (§1)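 Nonlytic assay: viable cells exclude the dye, so fluorescence scales with cell death. HepG2 at 600 cells/well, compounds added after 5 h, signal read across 40 h.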

[2] = A CellTox Green Cytotoxicity Assay to monitor cytotoxicity in HepG2 cells - 32 hour (AID 1224883); note: nearly all actives have a fitted effect of over 50% in size
Procedure, shortened: as §1

[3] = A CellTox Green Cytotoxicity Assay to monitor cytotoxicity in HEK293 cells - 8 hour (AID 1224884); note: nearly all actives have a fitted effect of over 35% in size
Procedure, shortened: (§2)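 Seeding of HEK293 cells together with cytotoxicity dye preceded a 5 h incubation at 37 C/5% CO2. Test compounds in DMSO were then added and fluorescence monitored across 40 h.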

[4] = qHTS RealTime-Glo MT Cell Viability Assay in HepG2 cells - 16 hour (AID 1224885); note: nearly all actives have a fitted effect of over 50% in size
Procedure, shortened: (§3)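 Real-time, nonlytic viability: 600 HepG2 cells/well mixed with NanoLuc enzyme plus prosubstrate; 5 h settle, compound (DMSO) added by pintool; luminescence monitored over 40 h at 37 C.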

[5] = qHTS RealTime-Glo MT Cell Viability Assay in HEK293 cells - 24 hour (AID 1224886); note: top concentration of the series differs between compounds; nearly all actives have a fitted effect of over 50% in size
Procedure, shortened: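 Cells + reagent dispensed (600 cells/well, HEK293) → 5 h at 37 C/5% CO2 → 23 nL compound in DMSO pinned → 40 h at 37 C → luminescence read at 0, 8, 16, 24, 32, 40 h.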

[6] = qHTS RealTime-Glo MT Cell Viability Assay in HEK293 cells - 8 hour (AID 1224887); note: top concentration of the series differs between compounds; nearly all actives have a fitted effect of over 50% in size
Procedure, shortened: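 Tox21 screen in HEK293 using RealTime-Glo MT chemistry, with cells and reagent co-dispensed. Luminescence proportional to viable cell number was captured at intervals during 40 h compound exposure at 37 C.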

[7] = A CellTox Green Cytotoxicity Assay to monitor cytotoxicity in HEK293 cells - 16 hour (AID 1224888); note: nearly all actives have a fitted effect of over 35% in size
Procedure, shortened: as §2

[8] = qHTS RealTime-Glo MT Cell Viability Assay in HepG2 cells - 0 hour (AID 1224889); note: nearly all actives have a fitted effect of over 50% in size
Procedure, shortened: as §3

[9] = A CellTox Green Cytotoxicity Assay to monitor cytotoxicity in HepG2 cells - 8 hour (AID 1224890); note: nearly all actives have a fitted effect of over 45% in size
Procedure, shortened: as §1

[10] = qHTS assay to identify small molecule antagonists of the estrogen receptor alpha (ER-alpha) signaling pathway using the BG1 cell line in the presence of 0.1 nM 17-beta-estradiol - cell viability counter screen (AID 1259241); note: nearly all actives have a fitted effect of over 40% in size
Procedure, shortened: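 Cytotoxicity counter-screen: live-cell protease activity measured by fluorescence (30 min reagent step) in the same wells. Cells were VM7Luc4E2 with endogenous ER-alpha and ERE-driven luciferase, treated 22 hr at 37C alongside 0.1 nM 17beta-estradiol final.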

[11] = qHTS assay to identify small molecule antagonists of the androgen receptor (AR) signaling pathway using the MDA cell line in the presence of 0.5 nM R1881 - cell viability counter screen (AID 1259242); note: nearly all actives have a fitted effect of over 45% in size
Procedure, shortened: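 R1881 at 0.5 nM final stimulated MDA-kb2 cells during 16 hr compound treatment at 37C. Cytotoxicity read: CellTiter-Fluor fluorescence after 30 min.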

[12] = target: Estrogen receptor (Homo sapiens) (UniProt P03372); test: qHTS assay to identify small molecule antagonists of the estrogen receptor alpha (ER-alpha) signaling pathway using the BG1 cell line in the presence of 0.1 nM 17-beta-estradiol (AID 1259244); note: nearly all actives have a fitted effect of over 50% in size
Procedure, shortened: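 VM7Luc4E2; 4xERE-luciferase; 0.1 nM E2 final; 22 h co-incubation, 37C; ONE-Glo luminescence after 30 min at room temperature.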

[13] = qHTS assay to identify small molecule phospholipidosis (PLD) inducers (AID 1259344; active = well fitted curve in the direction sought with a large enough effect; an effect the other way counts as inactive or inconclusive)
Procedure, shortened: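 HepG2 cells, 900/well, treated with compound plus LipidTOX Red for 24 h at 37 C; amiodarone positive and DMSO negative controls. Fixed with paraformaldehyde/Hoechst, then high-content imaging scored LipidTOX pit count and integrated intensity per well and per cell.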

[14] = qHTS assay to identify small molecule HDAC inhibitors (AID 1259364); note: potency is the fitted concentration of half-maximal effect;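 note: wild-type HCT-116 cells with endogenous class I/II HDAC activity; nearly all actives have a fitted effect of over 45% in size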; for activity change, negative = inhibition: top concentration of the series differs between compounds
Procedure, shortened: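 Relative class I and II HDAC activity is taken from the luminogenic signal in HCT-116 cells, with compound exposure 2 hr and reagent development 30 min at room temperature.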

[15] = qHTS assay to identify small molecule HDAC inhibitors - cell viability counter screen (AID 1259365)
Procedure, shortened: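 CellTiter-Glo luminescence (30 min, room temperature) reported viability after a 2 h compound exposure at 37 C. Cells: wild-type HCT-116, 1,500 per well, seeded the night before.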

[16] = qHTS assay to identify small molecule agonists of the sonic hedgehog signaling (Shh) pathway - cell viability counter screen (AID 1259366); note: nearly all actives have a fitted effect of over 50% in size
Procedure, shortened: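 Cytotoxicity counter screen: CellTiter-Fluor reagent added after 23 h compound exposure, then 1 h at 37C and fluorescence read. Cells were 3T3 Gli1-Luc, seeded 2,000 per well and dosed 4 h post-plating.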

[17] = qHTS assay to identify small molecule antagonists of the sonic hedgehog signaling (Shh) pathway - cell viability counter screen (AID 1259367); note: nearly all actives have a fitted effect of over 55% in size
Procedure, shortened: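 NIH/3T3-derived Gli1-Luc reporter cells, 2,000/well, plated 4 hr before compound addition, then stimulated with conditioned medium for 24 hr at 37C. Viability measured in the same wells by CellTiter-Fluor fluorescence, reagent added at 23 hr for 1 hr.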

[18] = qHTS assay to identify small molecule agonists of the sonic hedgehog signaling (Shh) pathway (AID 1259368; calls by dose curve; note: nearly all actives have a fitted effect of over 15% in size; note: potency is the fitted concentration of half-maximal effect;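 for activity change: NIH/3T3-derived 3T3Gli1-Luc cells carrying a stable Gli1-driven firefly luciferase reporter; series mostly up to about 92 µM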)
Procedure, shortened: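 Mouse fibroblast (NIH/3T3) reporter cells with stably integrated Gli1-Luc were treated 24 hr with compound; firefly luciferase luminescence served as the read-out.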

[19] = qHTS assay to identify small molecule antagonists of the sonic hedgehog signaling (Shh) pathway (AID 1259369; calls by dose curve; note: nearly all actives have a fitted effect of over 45% in size; note: potency is the fitted concentration of half-maximal effect)
Procedure, shortened: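 Conditioned medium drives Shh signalling in 3T3Gli1-Luc cells; compounds in DMSO co-applied, 24hr at 37 C, then luciferase luminescence.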

[20] = target: Androgen receptor (Homo sapiens) (UniProt P10275); test: qHTS assay to identify small molecule antagonists of the androgen receptor (AR) signaling pathway using the MDA cell line in the presence of 0.5 nM R1881 (AID 1259243); note: nearly all actives have a fitted effect of over 50% in size
Procedure, shortened: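 We exposed MDA-kb2 cells to compounds under 0.5 nM R1881 stimulation for 16 hr at 37C and quantified MMTV-driven luciferase by luminescence.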
% is set by controls: 0 for no effect and ±100 for the full control effect.

Chain of Estrogen receptor (Homo sapiens) (P03372 whole entry, looked up): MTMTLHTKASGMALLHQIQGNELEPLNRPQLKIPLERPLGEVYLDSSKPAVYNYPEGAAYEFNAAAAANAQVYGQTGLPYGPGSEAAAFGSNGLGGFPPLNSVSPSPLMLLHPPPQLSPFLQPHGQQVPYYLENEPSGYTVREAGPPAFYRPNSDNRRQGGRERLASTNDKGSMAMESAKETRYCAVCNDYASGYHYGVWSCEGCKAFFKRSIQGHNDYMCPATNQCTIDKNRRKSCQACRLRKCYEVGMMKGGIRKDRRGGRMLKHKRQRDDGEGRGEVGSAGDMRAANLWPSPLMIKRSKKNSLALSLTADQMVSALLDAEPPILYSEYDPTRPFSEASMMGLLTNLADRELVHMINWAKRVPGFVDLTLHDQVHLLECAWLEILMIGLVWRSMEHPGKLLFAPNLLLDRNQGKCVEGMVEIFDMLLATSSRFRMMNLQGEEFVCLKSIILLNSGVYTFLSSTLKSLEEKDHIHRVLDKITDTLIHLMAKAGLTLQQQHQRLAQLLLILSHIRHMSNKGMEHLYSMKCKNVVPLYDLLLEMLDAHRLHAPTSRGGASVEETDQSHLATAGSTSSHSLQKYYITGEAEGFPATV
Chain of Androgen receptor (Homo sapiens) (P10275 whole entry, looked up): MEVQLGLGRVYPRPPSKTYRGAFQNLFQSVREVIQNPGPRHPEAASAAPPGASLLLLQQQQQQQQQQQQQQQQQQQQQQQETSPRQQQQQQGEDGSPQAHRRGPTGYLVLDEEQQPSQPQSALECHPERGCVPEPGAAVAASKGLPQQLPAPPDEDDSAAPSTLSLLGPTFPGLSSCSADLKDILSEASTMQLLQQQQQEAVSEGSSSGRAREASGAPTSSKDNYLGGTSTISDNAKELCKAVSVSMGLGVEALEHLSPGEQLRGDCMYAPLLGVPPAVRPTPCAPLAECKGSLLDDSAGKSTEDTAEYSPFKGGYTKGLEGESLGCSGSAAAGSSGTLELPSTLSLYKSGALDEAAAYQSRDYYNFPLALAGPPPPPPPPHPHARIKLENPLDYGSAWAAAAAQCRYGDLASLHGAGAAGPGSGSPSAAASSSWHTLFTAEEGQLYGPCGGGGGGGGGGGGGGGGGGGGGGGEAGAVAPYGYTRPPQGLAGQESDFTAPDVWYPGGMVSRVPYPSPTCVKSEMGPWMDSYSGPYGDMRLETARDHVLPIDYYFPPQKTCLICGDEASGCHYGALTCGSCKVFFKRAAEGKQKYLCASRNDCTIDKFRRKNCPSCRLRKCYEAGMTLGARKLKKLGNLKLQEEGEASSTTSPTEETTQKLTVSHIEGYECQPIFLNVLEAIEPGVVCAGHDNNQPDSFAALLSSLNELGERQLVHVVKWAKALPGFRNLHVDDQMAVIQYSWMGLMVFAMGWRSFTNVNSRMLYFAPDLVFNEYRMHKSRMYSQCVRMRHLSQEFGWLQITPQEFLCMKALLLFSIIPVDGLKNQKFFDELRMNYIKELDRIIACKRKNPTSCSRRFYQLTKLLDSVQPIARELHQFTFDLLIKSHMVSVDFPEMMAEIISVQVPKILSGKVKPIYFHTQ

c1ccc2sc(SSc3nc4ccccc4s3)nc2c1
inactive: cytotoxicity [1] 0.139% [at 15.8 µM] | cytotoxicity increase [2] 4.1% [at 15.8 µM] | cytotoxicity increase [3] 3.51% [at 15.8 µM] | activity change, negative = cytotoxic [4] 5.08% [at 15.8 µM] | activity change, negative = cytotoxicity [5] 4.46% [at 15.8 µM] | activity change, negative = cytotoxicity [6] 0.0342% [at 15.8 µM] | activity change [7] 10.5% [at 15.8 µM, stronger effect = higher value] | activity change, negative = cytotoxicity [8] 0.525% [at 15.8 µM] | cytotoxicity increase [9] 0.594% [at 15.8 µM] | activity change, negative = cytotoxicity [10] 8.69% [at 19 µM] | viability change, negative = cytotoxic [11] 8.85% [at 19 µM] | activity change, negative = inhibition [12] 1.45% [at 19 µM] | Potency [13] | activity change, negative = inhibition [14] -21.4% [at 19 µM] | activity change, negative = cytotoxicity [15] 0.0537% [at 19 µM] | viability change, negative = cytotoxic [16] 21.7% [at 19 µM] | viability change, negative = cytotoxic [17] 7.43% [at 19 µM] | activity change [18] 1.97% [at 18.9 µM, stronger effect = higher value] | activity change, negative = inhibition [19] 7.11% [at 19 µM]

CC(C)(C)S
inactive: Potency [1] | Potency [2] | Potency [3] | Potency [4] | Potency [5] | Potency [6] | Potency [7] | Potency [8] | Potency [9] | Potency [10] | Potency [11] | Potency [12] | Potency [14] | Potency [15] | Potency [16] | Potency [17] | Potency [19]

COc1ccc(C2C(=O)c3ccccc3C2=O)cc1
active: Potency [14] 23.7 µM
inactive: Potency [1] | Potency [2] | Potency [3] | Potency [4] | Potency [5] | Potency [6] | Potency [7] | Potency [8] | Potency [9] | Potency [10] | Potency [11] | Potency [12] | Potency [13] | Potency [15] | Potency [18] | Potency [19]

COC(=O)CC(C(C)=O)C(=O)OC (configuration not stated)
inactive: Potency [1] | Potency [2] | Potency [3] | Potency [4] | Potency [5] | Potency [6] | Potency [7] | Potency [8] | Potency [9] | Potency [10] | Potency [11] | Potency [20] | Potency [12] | Potency [14] | Potency [15] | Potency [16] | Potency [17] | Potency [19]

CCCCC[C@H](O)/C=C/[C@H]1[C@H](O)CC(=O)[C@@H]1C/C=C\CCCC(=O)O
inactive: Potency [1] | Potency [2] | Potency [3] | Potency [4] | Potency [5] | Potency [6] | Potency [7] | Potency [8] | Potency [9] | Potency [10] | Potency [11] | Potency [12] | Potency [13] | Potency [14] | Potency [17]
active: Potency [18] 10.6 µM | Potency [19] 0.006 µM

CCCCCCCCCCCC(=O)OCC(O)CO (configuration not stated)
inactive: Potency [1] | Potency [2] | Potency [3] | Potency [4] | Potency [5] | Potency [6] | Potency [7] | Potency [8] | Potency [9] | Potency [10] | Potency [11] | Potency [12] | Potency [13] | Potency [14] | Potency [16] | Potency [17] | Potency [18] | Potency [19]

O=C1NC(=O)c2cccc3cccc1c23
inactive: Potency [1] | Potency [2] | Potency [3] | Potency [4] | Potency [5] | Potency [6] | Potency [7] | Potency [8] | Potency [9] | Potency [10] | Potency [11] | Potency [12] | Potency [14] | Potency [15] | Potency [16] | Potency [17] | Potency [18] | Potency [19]

Nc1ccc(NC(=O)c2ccc(N)cc2)cc1
active: Potency [14] 27.3 µM
inactive: Potency [1] | Potency [2] | Potency [3] | Potency [4] | Potency [5] | Potency [6] | Potency [7] | Potency [8] | Potency [9] | Potency [10] | Potency [11] | Potency [20] | Potency [12] | Potency [16] | Potency [17] | Potency [18] | Potency [19]
